From PubChem BioAssay (NCATS)
Inconclusive results are not listed. A number with no mark means an inactive call. Activity calls are given as the source filed them. Calls follow the shape of the dose curve; as a rule, active = well fitted cell-killing curve with a large enough effect; inconclusive = small, poorly fitted or top-dose-only effect; inactive = flat fitted curve, though single readings scatter.

Experiment: Cell Viability - LYMP2-013 (AID 970);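 also: 0% = DMSO only and full inhibition = tetraoctylammonium bromide control; nearly all actives have a fitted effect of over 55% in size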
Settings: LYMP2-013 lymphoblastoid cells viability; series mostly up to 92.2 µM; activity change, negative = cytotoxic: at the top concentration
Source text: NIH Chemical Genomics Center [NCGC]
NIH Molecular Libraries Screening Centers Network [MLSCN]
National Institutes of Environmental Health Sciences [NIEHS]
National Toxicology Program [NTP]
We have developed a 1536-well cell-based assay for quantitative high throughput screening (qHTS) against a number of cell lines to determine in vitro cytotoxicity of small molecules. This particular assay uses a human lymphoblastoid cell line (LYMP2-013) purchased from Coriell Institute for Medical Research.
NCGC Assay Protocol Summary:
The CellTiter-Glo luminescent cell viability assay (Promega) is a homogeneous method to measure the number of viable cells in culture. The end point readout of this assay is based on quantitation of intracellular ATP, an indicator of metabolic activity, using the luciferase reaction. Luciferase catalyzes the oxidation of beetle Luciferin to oxyluciferin and light in the presence of ATP. The luminescent signal is proportional to amount of ATP present.
Using the CellTiter-Glo luminescent cell viability assay, the amount of cellular ATP was measured in the lymphoblastoid cell line with complete culture medium following compound treatment for 24 hours. The assay was performed in opaque white Kalypsys 1536-well plates. In the screen, tetraoctylammonium bromide was used as positive control. Library compounds were measured for their ability to cause acute toxicity in the cell line, as reflected by a decrease in intracellular ATP levels, in a concentration-dependent manner. […] AC50 values were determined from concentration-response data modeled with the standard Hill equation.
qHTS protocol for CellTiter Glo lymphoblastoid cellular assay
[Step] [Parameter] [Value] [Description]
1. Reagent; 5 uL; 2500 lymphoblastoid cells/well
2. Time; 5 hr; 37 C incubation
4. Controls; 23 nL; Tetraoctylammonium bromide 6.4pM to 92 uM
5. Time; 24 hr; 37 C incubation
6. Reagent; 5 uL; CellTiter Glo reagent
7. Time; 30 min; Room Temperature
8. Detection; Luminescence; Viewlux plate reader
Keywords: cell viability, cytotoxicity, lymphoblastoid cell line, luminescence, NTPHTS, NTPHTS_NCGC, NIEHS, DSSTox, MLSMR, MLSCN, NIH Roadmap, qHTS, NCGC

Structure (SMILES)	activity change, negative = cytotoxic	outcome
COC(=O)C(c1ccccc1)C1CCCCN1 (stereo not drawn)	-8.98%	
COc1cc(OC)c(OC)cc1C=O	-3.12%	
CCOC(=O)CC(SP(=S)(OC)OC)C(=O)OCC (stereo not drawn)	-5.88%	
Nc1ccccc1	-4.43%	
NCCc1ccc(O)cc1	-4.68%	
Nc1ccccc1C(=O)O	3.51%	
C[C@]1(O)CC[C@H]2[C@@H]3CCC4=CC(=O)CC[C@]4(C)[C@@]3(F)[C@@H](O)C[C@@]21C	-5.72%	
COP(=S)(OC)Oc1ccc(SC)c(C)c1	-2.73%	
CCCC(C)(COC(N)=O)COC(N)=O	1.34%	
CN1C[C@H](C(=O)N[C@]2(C)O[C@@]3(O)[C@@H]4CCCN4C(=O)[C@H](Cc4ccccc4)N3C2=O)C=C2c3cccc4[nH]cc(c34)C[C@H]21	-26.8%	
CC(C)NC(C)C	-1.37%	
CCC(C)(C)c1ccc(O)cc1	-8.01%	
C[C@]12CCC(=O)C=C1CC[C@@H]1[C@@H]2CC[C@]2(C)C(=O)CC[C@@H]12		inactive
Oc1ccc(Cl)cc1	-1.93%	
CC(C)c1cccc(C(C)C)c1O	-3.17%	
C[C@]12CCC(=O)C=C1CC[C@@H]1[C@@H]2CC[C@@]2(C)[C@H]1CC[C@]2(C)O	-21.3%	
O=P1(N(CCCl)CCCl)NCCCO1 (stereo not drawn)	-3.07%	
Clc1ccc(C(c2ccc(Cl)cc2)C(Cl)(Cl)Cl)cc1	-6.5%	
